CDC25B-CDK2 inh: human CDC25B-CDK2/CyclinA binding inhibition | P30305+P24941 | z-score (concentration not given with the values) | HTRF CDC25B-CDK2/CyclinA binding, anti-His/anti-Flag; stronger effect = higher value | AID 1259370 | 94,000 tested, 0.72% active; in the data active means z-score above about 3.2
TAR Tat displ: HIV-1 TAR-Tat binding disruption | z-score (no concentration beside the values) | 100,000 tested, 0.6% active | AID 1259389 | HIV-1 TAR RNA, Tat peptide displacement FRET; stronger effect = higher value; active means z-score of 3 or more in at least 2 runs
Starred values were filed as active, the others as inactive; x = no result given. Sampled rows, rich in hits. Any-hit rate of the full collection: about 0.86%.

SMILES | CDC25B-CDK2 inh | TAR Tat displ
CN(C)c1cc(-c2cccc([N+](=O)[O-])c2)oc(=O)c1Cl | -1.3 | x
Cc1cccc(N2CSC3=C(C#N)C(c4ccccc4)CC(=O)N3C2)c1 (stereo not drawn) | 5.2* | -1.1
CCOc1ccc(Nc2nc(-c3ccccn3)cs2)cc1 | 19* | x
Cc1sc2ncn(CC(=O)N3CCCC3)c(=O)c2c1S(=O)(=O)N1CCCCC1 | 0.27 | x
O=C(CSc1nnc(-c2cccs2)o1)Nc1ccc(F)cc1 | -1.8 | 2.7
CC(C)(C)c1cc(N=Cc2ccc(O)cc2)c(C#N)s1 | -2.2 | x
Cc1nc2c(C)cccn2c(=O)c1Cc1nnc(SCC(=O)Nc2ccc(C(C)C)cc2)n1C | -0.42 | -0.62
Cc1ccc(CS(=O)(=O)c2ncc(Cl)c(C(=O)Oc3ccc(C)cc3)n2)cc1 | -1.3 | -0.27
CCCn1cc(NC(=O)C2=CC(c3ccc(C)cc3)=NS(=O)(=O)N2C)cn1 | -1.4 | 1.9
CCN(CC)CCNc1cc(C)nc2cc(-c3ccc(OC)c(OC)c3)nn12 | 1.7 | 4*
CC(=O)OC[C@H]1O[C@@H](OCc2ccccc2)[C@H](OC(C)=O)[C@@H](OC(C)=O)[C@@H]1OC(C)=O | -0.63 | x
Cc1cc(-c2ccc(=O)[nH]n2)cc(S(=O)(=O)N2CCN(c3ccccc3)CC2)c1C | x | 1.9
Cc1ccc(C)n1-c1cc(C(=O)O)cc(C(=O)O)c1 | 0.35 | 17*
CCN1CCN(c2nnc(-n3cccc3CN3CCN(c4ccccn4)CC3)s2)CC1 | x | 2
COc1ccc(N=c2ssc(SC)c2-c2ccccc2)cc1 | -1.7 | x
Nc1cccnc1Nc1ccccc1 | 3.3 | -4.8
CN(C1CCCCC1)S(=O)(=O)c1ccc(-c2cc(C(F)(F)F)on2)s1 | x | 0.71
C=CCNC(=O)Nc1ccc2nc(-c3ccccc3)c(-c3ccccc3)nc2c1 | -0.53 | x
O=C(CC(=O)N1CCN(c2ccccc2)CC1)Nc1ccc2nc3n(c(=O)c2c1)CCCCC3 | -1.5 | -1.5
COc1cc(-c2nc3nc[nH]n3c2Nc2c(C)cccc2C)ccc1O | -1.5 | -0.03
O=C(NCCc1ccco1)c1cccn1-c1nnc(N2CCCC2)s1 | x | 0.19
COC(=O)C1=C(C(=O)OC)SC(=C2C(=S)C(C)(C)Nc3cc(C)ccc32)S1 | 13* | 1.5
Cc1ccc(C2NC(=O)c3n[nH]c(-c4ccco4)c32)cc1 (stereo not drawn) | -0.08 | -3.5
O=C(CSc1n[nH]c(-c2ccco2)n1)c1c[nH]c2ccccc12 | -1.5 | 2.5
O=C(Nc1ccc2c(c1)Sc1ccccc1C(=O)N2C1CCCC1)C1CCC1 | x | 2.7
SMILES | CDC25B-CDK2 inh | TAR Tat displ
CCOc1ccc(NC(=O)c2cc(C)n(C)n2)cc1 | 0.49 | x
CCCNC(=O)c1oc2ccc3c(c2c1C)C(=O)CC(C)(CC)O3 (stereo not drawn) | -1.3 | 0.95
COC(=O)C1=C(C(=O)OC)SC(=C2C(=S)C(C)(C)Nc3ccccc32)S1 | 14* | 0.87
COc1ccc(OC)c(C2CC(=O)N3CN(c4ccc(F)cc4)CSC3=C2C#N)c1 (stereo not drawn) | 4* | -2.1
Cc1ccc(C)c(S(=O)(=O)Nc2ccc3oc(C)c(C(=O)O)c3c2)c1 | 0.27 | 14*
O=C(NC1CCCCC1)C1CCCN1c1nnc(N2CCCC2=O)s1 (stereo not drawn) | -2 | 4.5
Cc1cc(C)nc(-n2nc(C)c3c2NC(=O)CC3c2cccs2)n1 (stereo not drawn) | -1.1 | 0.81
COc1cc2ncc(S(=O)(=O)c3ccc(C)cc3)c(N3CCCC3)c2cc1OC | 9.6* | -0.63
CNC[C@H](O)c1ccc(O)c(O)c1 | -1.7 | x
CCc1cc2c3c([nH]c2cc1S(=O)(=O)N1CCN(CC)CC1)CC(C)(C)CC3=O | x | 0.17
O=C(NCc1ccco1)c1ccc2c(=O)[nH]c3c(C(=O)NC4CCCC4)sc(=S)n3c2c1 | x | 16*
CCc1cc2c3c([nH]c2cc1S(=O)(=O)Nc1ccc(F)cc1F)CCCC3=O | x | 0.42
O=c1[nH]c2ccc(S(=O)(=O)N3CCN(c4cccc(Cl)c4)CC3)cc2[nH]c1=O | 16 | 20*
Cc1nc(SCc2cc(=O)n3nc(C4CCCCC4)sc3n2)n[nH]1 | x | -0.31
Cc1cc(-c2ccc(C)c(S(=O)(=O)Nc3cccc(-c4ccno4)c3)c2)on1 | x | -0.54
COc1cccc2c1NC(c1cccc3ccccc13)C1CC=CC21 (stereo not drawn) | -0.13 | 6.4*
CCOC(=O)c1cnn(-c2ccccc2)c1NC(=O)CSc1nnc(-c2cccs2)o1 | -0.79 | x
CCCNC(=O)c1cc2oc3ccccc3c2n1C | -1.9 | 0.61
Cc1cccc(N2CCN(c3cc(C(=O)O)c4cc(N)ccc4n3)CC2C)c1 (stereo not drawn) | x | 6.5*
Brc1cccc(C2Nc3cccc4cccc(c34)N2)c1 | -0.96 | 1.6
Cc1ccc(CNC(=O)NCc2c(-n3cccc3)sc3c2CCCC3)cc1 | -1.2 | 13*
COc1ccc(Nc2c(-c3ccc(N(C)C)cc3)nc3ncccn23)cc1 | -3.5 | -0.2
CN(C)C(CNC(=O)c1cc(-c2ccc3c(c2)CCCC3)on1)c1ccco1 (stereo not drawn) | -0.56 | -4.7

Bioassay records as filed in PubChem.
